In the library only some 4.6% were active in any assay of this set; here they are far more common.
V-ATPase pHluor: regulators of yeast V-ATPase proton transport. response, % at 10 µM. AID 504577. 350,000 tested, 0.37% active. S. cerevisiae, pHLuorin cytosolic pH fluorescence; in the data active = response mostly above about 7.3%, no sharp cut-off; inactive = mostly below about 5.4%; note: actives read high
TIM10 inh: inhibits growth of TIM10 yeast strain; S. cerevisiae TIM10 strain growth, BacTiter-Glo luminescence, 24 h; inhibition, % at 10 µM; 330,000 tested, 1.4% active; AID 463195;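 active = inhibition of 40% or more at the single tested concentration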;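 note: wild-type TIM10 isogenic control strain grown at permissive 25 °C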
PfHsp90 set2: reduces growth (ATP signal) of yeast expressing P. falciparum Hsp90 | S. cerevisiae expressing PfHsp90, BacTiter-Glo ATP, 48 h; yeast lacking PDR1 and PDR3 efflux regulators | inhibition, % at 9.4 µM | 310,000 tested, 0.32% active | AID 504621;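 active = every replicate shows inhibition above about 80%, whatever the replicate mean, limit read from the data; inconclusive = mean inhibition reaches the set limit but some replicate falls short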;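 note: 0% = DMSO neutral controls and 100% = 20 µM radicicol positive controls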
tim10-1 inh: inhibits growth of tim10-1 mutant yeast; S. cerevisiae tim10-1 ts strain growth, BacTiter-Glo, 24 h; inhibition, % at 20 µM; 330,000 tested, 2.2% active; AID 463190;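 active = inhibition of at least 40%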;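 note: mutant grown at 25 °C; 0% = DMSO wells with yeast and 100% = wells holding no yeast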
tim23-1 inh: growth inhibitors of tim23-1 mutant yeast. S. cerevisiae tim23-1 growth, BacTiter-Glo luminescence, 24 h. inhibition, % at 20 µM. 330,000 tested, 1.3% active;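 active = growth inhibition of the mutant yeast at or above 50%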;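 note: temperature-sensitive mutant grown at 25 °C; plate controls were DMSO-treated mutant yeast for no effect and medium wells lacking yeast for full effect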
SKKanGAS inh: inhibitors of SKKanGAS S. pyogenes growth in kanamycin (SK-promoter or general growth effect); AID 1662; BacTiter-Glo, 6 h; inhibition, % at 7.5 µM; 300,000 tested, 1.3% active;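 active = mean replicate score, as percent of positive control median, at least 50; inconclusive = mean below 50 but one replicate at or above 50; inactive = mean and every replicate below 50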;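 note: strain carries kanamycin resistance gene driven by streptokinase promoter and grows in 40 µg/ml kanamycin; loss of luminescence reflects streptokinase promoter inhibition or plain growth inhibition; 0% = median of DMSO wells and 100% = positive control at its reference dose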
tim10-1 confirm: confirmation of tim10-1 mutant yeast growth inhibitors; shares compounds with tim10-1 inh; S. cerevisiae tim10-1 ts strain growth, BacTiter-Glo, 24 h; inhibition, % at 20 µM; 7,400 tested, 56% active;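 active = inhibition of yeast growth at or above a set limit in either of two repeat tests at 20 µM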;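 note: tim10-1 mutant grown at permissive 25 °C to find synthetic lethal compounds; 0% = DMSO yeast wells and 100% = medium wells without yeast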
tim10 confirm: TIM10 yeast growth inhibition, confirmed; shares compounds with TIM10 inh; S. cerevisiae tim10 strain growth, BacTiter-Glo luminescence, 24 h; inhibition, % at 10 µM; 4,600 tested, 63% active; AID 463215;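 active = inhibition of yeast growth at or above a set limit in either of two replicates at 10 µM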;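 note: this counterscreen used the strain with wild-type TIM10; 0% = yeast with DMSO and 100% = medium wells lacking yeast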
The depositor's hits bear a star; ? = inconclusive; / = no result shown; ! = not active in a repeat.

SMILES | V-ATPase pHluor | TIM10 inh | PfHsp90 set2 | tim10-1 inh | tim23-1 inh | SKKanGAS inh | tim10-1 confirm | tim10 confirm
O=C(COC(=O)c1ccc([N+](=O)[O-])s1)NC(c1ccccc1)c1ccccc1 | 1 | 7 | -28 | 20 | 4 | 22 | / | /
Cn1cc(/C=C2\SC(=O)N(c3ccccc3)C2=O)c2ccccc21 | -7 | -2 | 7 | 34 | 14 | -8 | / | /
COc1ccc2cc3cc(C(=O)NCCN4CCN(Cc5ccccc5)CC4)oc3nc2c1 | -3 | 75* | -9 | 57* | 39 | 3 | 58* | -21
CCOC(=O)C1=C(C)N=c2s/c(=C\c3ccc(OCC(=O)O)cc3)c(=O)n2C1c1ccccc1OC (stereo not drawn) | 0 | 0 | 8 | 16 | 10 | 19 | / | /
C/C(=N\N=c1/sc2ccccc2n1C)c1ccccn1 | 2 | 43* | 5 | 43* | 37 | 0 | 35* | -13
Cc1cc2[nH]c3c(c[n+](C)c4ccccc34)c2cc1C | -2 | 66* | 44 | 38 | 48 | 5 | / | 59*
C=C[C@]1(C)C[C@@H](OC(=O)CSCCN(CC)CC)[C@]2(C)C(C)CC[C@]3(CCC(=O)[C@H]32)[C@@H](C)[C@@H]1O (stereo partly drawn) | 1 | 42*! | 21 | 46* | 34 | 104* | 40*! | 38*
C/C(=N\NC(=O)CSc1nc(C)cc(C)n1)c1ccc2c(c1)OCCO2 | -2 | 8 | -1 | 13 | 10 | 1 | / | /
FC(F)Sc1ccc(NC(=S)NCc2ccccc2)cc1 | -2 | 56* | -22 | 48* | 44 | -11 | 41* | 44*
Cc1nc(N2CCC(C)CC2)c2oc3ccccc3c2n1 | 4 | 46* | -6 | 49* | 46 | 13 | 27 | 47*
Cc1ccc2c(c1)C(=O)CC(O)(C(F)(F)F)O2 (stereo not drawn) | -7 | -11 | 1 | -8 | 12 | -6 | / | /
CN(C)c1cc[n+](CC(=O)Nc2ccc(Oc3ccccc3)cc2)cc1 | -3 | 29 | -1 | 28 | 21 | -3 | / | /
Cn1nccc1C(=O)Nc1sc2c(c1C#N)CCCC2 | 0 | 10 | -8 | 21 | 26 | -6 | / | /
COC(=O)C1(Cc2cc(-c3ccc(Cl)cc3)no2)CCN(C(=O)OC(C)(C)C)CC1 | -4 | 44* | 27 | 54* | 28 | 22 | 45* | 40*
CCCCC(=O)N(Cc1ccc(F)cc1)C1CCS(=O)(=O)C1 (stereo not drawn) | -3 | -2 | -4 | -3 | -6 | 2 | / | /
O=[N+]([O-])c1ccc(-[n+]2ccc3ccccc3c2)c([N+](=O)[O-])c1 | -2 | 50* | -13 | 58* | 49 | 6 | 52* | 52*
Cc1nn(-c2ccccc2)nc1C(=O)Nc1nnc(C(F)(F)F)s1 | 2 | 9 | -51 | 9 | 29 | 39 | / | /
Cc1cc(C)c2sc(N(CCCN(C)C)C(=O)c3ccc(S(=O)(=O)N4CCc5ccccc5C4)cc3)nc2c1 | -1 | 3 | -17 | 3 | 1 | 10 | / | /
CCCC(O)(c1ccc(Cl)cc1)C(CN1CCOCC1)c1ccccc1 (stereo not drawn) | 2 | 9 | 5 | 29 | 32 | -5 | / | /
CCSc1nc2ccccc2n1C(=O)/C=C\c1ccc(OC)c(OC)c1 | 0 | 52* | 8 | 65* | 35 | 6 | 56* | -24
CC1(C)CC2CC(C)(CN2C(=O)COC(=O)c2ccccc2C(F)(F)F)C1 (stereo not drawn) | 2 | 8 | -19 | -3 | 24 | / | / | /
CC(C)CC1NC(=O)N(CC(=O)Nc2ccccc2-c2ccccc2)C1=O (stereo not drawn) | -2 | 17 | / | 7 | 9 | 2 | / | /
CCNC(=S)N/N=C/c1cccc(OCc2c(F)cccc2Cl)c1 | -1 | 53* | -3 | 44* | 31 | -1 | 37* | 41*
COc1ccc(-n2cc(-c3ccccc3)[nH]c2=S)cc1 | -6 | 19 | -2 | 24 | 31 | -14 | / | /
COc1ccc(S(=O)(=O)N2CCN(c3nn(C)c(=O)n(C)c3=O)CC2)cc1 | -1 | 9 | 15 | 29 | 14 | / | / | /
SMILES | V-ATPase pHluor | TIM10 inh | PfHsp90 set2 | tim10-1 inh | tim23-1 inh | SKKanGAS inh | tim10-1 confirm | tim10 confirm
O=C1/C(=C/c2cccs2)SC(=S)N1c1cccc(O)c1 | -3 | 61* | 8 | 41* | 47 | 10 | 57* | 61*
CSc1ccccc1C(=O)N(CC1CCCO1)c1c(N)n(Cc2ccccc2)c(=O)[nH]c1=O (stereo not drawn) | -1 | -2 | 2 | -13 | -12 | -8 | / | /
CCN1CCN(c2ccc(S(=O)(=O)N3CCCCC3)cc2NC(=O)c2cc3ccccc3o2)CC1 | -3 | 13 | / | 16 | 5 | 7 | / | /
COc1cc(/C=N\NC(=O)C2COc3ccccc3O2)cc(OC)c1O (stereo not drawn) | -3 | -3 | -25 | -9 | 0 | -5 | / | /
CCCCN1C(=O)C(C(=O)OCC)CC2=C1CCCC2=O (stereo not drawn) | 1 | / | -3 | / | / | / | / | /
c1ccc2c(c1)ncn2CCOCCOCCn1cnc2ccccc21 | / | -3 | -11 | 2 | -6 | 3 | / | /
O=C(Nc1ccc(S(=O)(=O)N2CCCCC2c2cccnc2)cc1)c1ccccc1F (stereo not drawn) | 0 | 59* | -3 | 52* | 12 | 3 | 47* | 43*
N#C/C(=C\c1ccccc1)C(=O)Nc1cc(S(=O)(=O)N2CCOCC2)ccc1N1CCCC1 | -1 | 49* | 2 | 52* | 49 | 4 | 33* | 24
Cc1nc(N)nc(N)c1-c1ccc(Cl)c(Cl)c1 | -87 | / | -34 | / | / | / | / | /
COc1ccccc1NS(=O)(=O)c1cc(C(=O)NCC2CCCO2)ccc1C (stereo not drawn) | 2 | 5 | -44 | 0 | 6 | -1 | / | /
CN(C(=O)c1cc2ccccc2cc1O)C1CCCCC1 | -2 | 16 | -11 | 28 | 41 | 0 | / | /
CCOc1ccc(-c2nnc(N(CC)C(=O)C3CCC3)s2)cc1 | -3 | 43* | -42 | 43* | 40 | 8 | 31* | 35*
O=C1OC(c2ccc(F)cc2)=C/C1=C\c1ccc([N+](=O)[O-])o1 | / | 64* | / | 71* | -142 | 68* | 41* | 59*
CCOC(=O)N/N=C\c1ccc([N+](=O)[O-])o1 | 1 | 7 | -21 | 16 | 36 | 7 | / | /
Cc1cc(/C=N/n2c(COc3ccccc3C)nc3ccccc3c2=O)c(O)c([N+](=O)[O-])c1 | 0 | 43* | 14 | 41* | 32 | 52* | 29 | 26
CN1CCN(Cn2cc(/C=C/C(=O)c3ccccc3)c3ccccc32)CC1 | -5 | 67* | 15 | 62* | -61 | -15 | 0 | 65*
COc1ccccc1CC(=O)O/N=C(\N)Cc1cccc2ccccc12 | 0 | 56* | / | 67* | 8 | 12 | 53* | 62*

Screens as filed in PubChem.
